# Results from PubChem BioAssay (EPA / NIEHS).
# Results filed as inconclusive are left out. Active and inactive are the calls of the source. How the source made its calls, unless noted: active means hit-call score of the fitted dose curve at least 0.9, where 1 is the maximum; inconclusive means response in the unintended direction; inactive means score below 0.9.
# How the values were obtained:
# [1] = test system: turtle Thyroid Hormone Receptor, alpha (TRa), gene 101949057; assay: ATG_trTRa_XSP2: Attagene TRANS-FACTORIAL Multi-Species (XSP1) HepG2 Assay for turtle Thyroid Hormone Receptor, alpha (TRa) (AID 2283834);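 further: hits raise reporter mRNA over the DMSO baseline so AC50 marks activators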
# How it was run: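 Transfection of HepG2 with multiple reporter transcription units, then chemical dosing for 24 h. Total RNA was reverse-transcribed, reporter sequences PCR-amplified and FAM-labelled, then sized by capillary electrophoresis. DMSO served as baseline.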
# [2] = ATG_M_61_XSP2: Attagene TRANS-FACTORIAL Multi-Species (XSP2) HepG2 Assay for M61 Transcription Factor (Internal Marker) (AID 2283835; active means hit-call score of the fitted dose curve at least 0.9, where 1 is the maximum; inactive means score below 0.9;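 further: active means a rise in signal above the DMSO baseline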)
# How it was run: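 HepG2 cells transiently transfected with multiple GAL4-UAS reporter units; reporter mRNA measured 24 h after dosing by RT-PCR, fluorescent labelling and capillary electrophoresis. Medium contained 3 nM 6-alpha-fluorotestosterone and 1.5 nM norgestrel; internal marker, DMSO baseline.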
# [3] = target: zebrafish Thyroid Hormone Receptor beta (TRb), thrb (gene 30607) (UniProt Q9PVE4); assay: ATG_zfTRb_XSP2: Attagene TRANS-FACTORIAL Multi-Species (XSP1) HepG2 Assay for zebrafish Thyroid Hormone Receptor beta (TRb) (AID 2283836)
# Sequence of zebrafish Thyroid Hormone Receptor beta (TRb), thrb (gene 30607) (Q9PVE4 whole entry, looked up): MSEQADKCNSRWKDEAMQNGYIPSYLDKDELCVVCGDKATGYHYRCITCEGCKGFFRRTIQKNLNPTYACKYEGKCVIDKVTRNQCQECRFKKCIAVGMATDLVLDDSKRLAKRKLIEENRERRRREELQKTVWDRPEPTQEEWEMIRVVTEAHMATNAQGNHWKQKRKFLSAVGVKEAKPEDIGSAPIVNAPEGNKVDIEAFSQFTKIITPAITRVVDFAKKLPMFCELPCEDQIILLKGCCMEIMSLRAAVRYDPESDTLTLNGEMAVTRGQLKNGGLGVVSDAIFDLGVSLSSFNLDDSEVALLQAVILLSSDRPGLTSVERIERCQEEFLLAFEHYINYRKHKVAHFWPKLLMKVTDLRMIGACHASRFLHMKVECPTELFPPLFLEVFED
# Protocol: ATG_XSP2_multi-species_TRANS is a cell-based, multiplexed assay created by modifying the existing Attagene TRANS-FACTORIAL system to include a panel of nuclear receptors from some or all the following species: human (Homo sapiens), mouse (Mus musculus), frog (Xenopus laevis), zebrafish (Danio rerio), chicken (Gallus gallus), and turtle (Chrysemys picta). The ECOTOX-FACTORIAL format uses HepG2, a human liver cell line, with measurements taken at 24 hours after chemical dosing in a 24-well plate. Xsp2 included 3 nM 6-alpha-fluorotestosterone and 1.5 nM norgestrel to stimulate the androgen receptor.ATG_zfTRb_XSP2 is one of 29 assay components measured or calculated from the ATG_XSP2_multi-species_TRANS assay. It is designed to make measurements of mRNA induction, a form of inducible reporter, as detected with fluorescence intensity signals by Reverse transcription polymerase chain reaction (RT-PCR) and Capillary electrophoresis technology.The assay endpoint ATG_zfTRb_XSP2 was analyzed in the positive analysis fitting direction relative to DMSO as the negative control and baseline of activity. Using a type of inducible reporter, measures of mRNA for gain-of-signal activity can be used to understand the reporter gene at the transcription factor-level as they relate to the gene TR. Furthermore, this assay endpoint can be referred to as a primary readout, because this assay has produced multiple assay endpoints where this one serves a reporter gene function. To generalize the intended target to other relatable targets, this assay endpoint is annotated to the nuclear receptor intended target family, where the subfamily is non-steroidal.
# Human liver HepG2 cells are transiently transfected with multiple reporter transcription units (MRTUs) in 6-well plates using FuGene 6 reagent (Roche; 3 ml FuGene/1 mg DNA). The MRTU constructs are regulated by a cis-regulating element (promoter). […] A major difference between the CIS and TRANS system is that in CIS activities of endogenous TFs are measured, whereas the TRANS assay evaluates changes in activities of exogenous, chimeric NR-Gal4 proteins. […] At the end of 24 hour incubation, total RNA was isolated using TriZol reagent (Invitrogen). The isolated RNA is then reverse-transcribed using oligo(dT) primer and Mo-MLV reverse transcriptase (Invitrogen) with DNAse I (Ambion) treatment for 30 min. The one-tenth of the produced cDNA was amplified by PCR using Taq DNA polymerase (Invitrogen) and two reporter sequence-specific primers. The PCR products were fluorescently labeled by primer extension with 6-arboxyfluorescein (6-FAM) 5'-labeled reporter sequence-specific primer (2 min at 95 C, 20 s at 68 C and 10 min at 72 C) and these products were digested with 5U of HpaI (New England Biolabs) for 2h at 37 C. The fragments were purified using Qiaquick PCR columns (Qiagen), analyzed on an ABI 3130xL genetic analyzer (Applied Biosystems) with peak positions identified by using a set of X-rhodamine (ROX)-labeled MapMarker1000 molecular weight standards (BioVentures). The raw capillary electrophoresis data was processed using Attagraph software (Attagene).
# [4] = ATG_XTT_Cytotoxicity_XSP2: Cytotoxicity Assessment in the Attagene TRANS-FACTORIAL Multi-Species (XSP2) HepG2 Assay (AID 2283837)
# How it was run: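 HepG2 cells, transiently transfected with multiple reporter constructs, exposed to chemical for 24 h. Cell number assessed with XTT fluorescence read-out; loss of signal fitted relative to DMSO.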
# [5] = target: human Thyroid hormone Receptor alpha (TRa), THRA (gene 7067) (UniProt P10827); assay: ATG_hTRa_XSP2: Attagene TRANS-FACTORIAL Multi-Species (XSP2) HepG2 Assay for human Thyroid hormone Receptor alpha (TRa) (AID 2283838)
# Sequence of human Thyroid hormone Receptor alpha (TRa), THRA (gene 7067) (P10827 whole entry, looked up, the tested form may be a part): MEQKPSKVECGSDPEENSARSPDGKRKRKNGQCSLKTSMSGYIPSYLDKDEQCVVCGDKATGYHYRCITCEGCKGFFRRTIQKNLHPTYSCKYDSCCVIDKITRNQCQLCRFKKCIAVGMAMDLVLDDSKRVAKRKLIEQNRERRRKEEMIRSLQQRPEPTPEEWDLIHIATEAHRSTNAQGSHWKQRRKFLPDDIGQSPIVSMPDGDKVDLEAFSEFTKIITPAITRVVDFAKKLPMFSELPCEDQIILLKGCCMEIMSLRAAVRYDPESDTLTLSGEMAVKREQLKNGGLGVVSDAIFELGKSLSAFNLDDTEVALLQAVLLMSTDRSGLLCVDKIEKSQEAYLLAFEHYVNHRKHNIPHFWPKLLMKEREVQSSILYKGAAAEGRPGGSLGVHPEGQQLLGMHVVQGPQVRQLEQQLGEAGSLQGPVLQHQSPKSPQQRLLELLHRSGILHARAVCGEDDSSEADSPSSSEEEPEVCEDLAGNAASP
# How it was run: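 HepG2 cells were transiently transfected with GAL4-UAS reporter units for chimeric human TRa-Gal4 and dosed for 24 hours, with 3 nM 6-alpha-fluorotestosterone and 1.5 nM norgestrel present. Reporter mRNA was quantified by RT-PCR, FAM labelling and capillary electrophoresis, with gain of signal fitted versus DMSO.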
# [6] = target: frog Thyroid hormone Receptor alpha (TRa), thra-a (gene 397942) (UniProt P15204); assay: ATG_frTRa_XSP2: Attagene TRANS-FACTORIAL Multi-Species (XSP2) HepG2 Assay for frog Thyroid hormone Receptor alpha (TRa) (AID 2283839);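 on AC50: AC50 reflects induction of frog TRa-driven reporter mRNA above DMSO baseline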
# Sequence of frog Thyroid hormone Receptor alpha (TRa), thra-a (gene 397942) (P15204 whole entry, looked up, the tested form may be a part): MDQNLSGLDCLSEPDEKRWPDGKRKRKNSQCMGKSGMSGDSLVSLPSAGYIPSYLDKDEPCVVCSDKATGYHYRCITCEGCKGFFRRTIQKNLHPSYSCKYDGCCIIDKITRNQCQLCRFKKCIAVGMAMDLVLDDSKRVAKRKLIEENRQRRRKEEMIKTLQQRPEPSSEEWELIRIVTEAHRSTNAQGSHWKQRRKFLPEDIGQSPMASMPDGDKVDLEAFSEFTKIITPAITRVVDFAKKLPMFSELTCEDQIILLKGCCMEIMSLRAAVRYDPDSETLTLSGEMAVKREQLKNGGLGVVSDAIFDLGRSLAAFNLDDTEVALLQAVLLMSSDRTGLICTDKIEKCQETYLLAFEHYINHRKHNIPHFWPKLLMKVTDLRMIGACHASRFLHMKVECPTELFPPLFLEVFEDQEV
# How it was run: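 Transfect HepG2 with multiple reporter units (GAL4-UAS), dose chemical, incubate 24 h. Isolate RNA, reverse-transcribe, PCR-amplify reporter, label with 6-FAM by primer extension, digest with HpaI, run capillary electrophoresis; induction scored against DMSO.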
# [7] = target: human Thyroid hormone Receptor beta (TRb), THRB (gene 7068) (UniProt P10828); assay: ATG_hTRb_XSP2: Attagene TRANS-FACTORIAL Multi-Species (XSP2) HepG2 Assay for human Thyroid hormone Receptor beta (TRb) (AID 2283840);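 further: actives raise reporter mRNA so potency reflects agonist-like gain of signal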
# Sequence of human Thyroid hormone Receptor beta (TRb), THRB (gene 7068) (P10828 whole entry, looked up, the tested form may be a part): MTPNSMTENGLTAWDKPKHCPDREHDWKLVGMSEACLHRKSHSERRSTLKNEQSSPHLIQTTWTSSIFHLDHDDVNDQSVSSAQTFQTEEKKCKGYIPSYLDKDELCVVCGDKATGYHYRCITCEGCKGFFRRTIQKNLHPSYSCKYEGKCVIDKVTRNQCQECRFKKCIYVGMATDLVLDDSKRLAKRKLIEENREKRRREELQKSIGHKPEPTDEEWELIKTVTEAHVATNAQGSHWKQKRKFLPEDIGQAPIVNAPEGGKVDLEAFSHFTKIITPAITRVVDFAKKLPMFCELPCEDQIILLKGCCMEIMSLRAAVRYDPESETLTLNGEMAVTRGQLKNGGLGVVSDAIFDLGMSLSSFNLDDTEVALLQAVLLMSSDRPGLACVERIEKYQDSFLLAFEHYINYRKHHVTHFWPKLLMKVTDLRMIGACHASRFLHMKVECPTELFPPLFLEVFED
# How it was run: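 Transient transfection of human HepG2 with multi-species NR-Gal4/GAL4-UAS reporter constructs; 24 h compound treatment; RNA isolation, reverse transcription, PCR and HpaI digest; capillary electrophoresis of labeled fragments; activity fitted upward versus DMSO.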
# [8] = CEETOX_H295R_11DCORT_noMTC: CeeTox H295R High-throughput Steroidogenesis Assay for 11-Deoxycortisol (11DCORT), maximum tolerated concentration (MTC) filtered results only (AID 2283911; active means hit-call score of the fitted dose curve at least 0.9, where 1 is the maximum; inactive means score below 0.9); conditions: actives raise or lower the signal
# Protocol: CEETOX_H295R is a cell-based, multiplexed-readout assay that uses H295R, a human adrenal gland cell line, with measurements taken at 48 hours after chemical dosing in a 96-well plate.CEETOX_H295R_11DCORT_noMTC is one of 12 assay component(s) measured or calculated from the CEETOX_H295R assay (11 hormones and 1 viability assay). It is designed to make measurements of hormone induction, a form of inducible reporter, as detected with absorbance signals by HPLC-MS-MS technology. The concentrations for these components have not been pre-filtered for the maximum tolerated concentration (MTC) based on the MTT assay (_noMTC).Data from the assay component CEETOX_H295R_11DCORT_noMTC was analyzed into 1 assay endpoint. This assay endpoint, CEETOX_H295R_11DCORT_noMTC, was analyzed with bidirectional fitting relative to DMSO as the negative control and baseline of activity. Using a type of inducible reporter, gain or loss-of-signal activity using HPLC-MS-MS was used to understand synthesis of 11-Deoxycortisol in H295R cell line at 48hr of chemical exposure, without filtering concentrations for maximum tolerated concentration (MTC). To generalize the intended target to other relatable targets, this assay endpoint is annotated to the steroid hormone intended target family, where the subfamily is glucocorticoids.
# Cell culture and media preparation procedures were conducted in accordance with OECD Test No. 456 guidelines, with minor modifications. H295R cells (ATCC CRL-2128) were expanded for 5 passages and frozen in batches in liquid nitrogen. […] For steroid quantification, media samples were shipped to OpAns, LLC (Durham, NC) on dry ice, and samples were thawed to room temperature prior to liquid-liquid extraction. […] Steroid hormones were separated by HPLC, eluted using a reverse phase C18 gradient with electrospray positive ionization, followed by quantification by tandem mass spectrometry (MS/MS). Data were acquired on a MassHunter Workstation Acquisition version B03.01 (Agilent Technologies, Inc.) and processed using MassHunter Quantitative Analysis for QQQ. Accuracy was determined for each hormone analyte from 3 standards to determine upper and lower limits of quantification (ULOQ and LLOQ, respectively) using a 7-point standard curve. Precision and accuracy of the extraction and quantification methods were calculated as the percent relative standard deviation (%RSD) of the spiked standards and percent spiked standard recovered, respectively. The goal was to achieve 100% accuracy (i.e., recover all spiked-in standard at quantification with minimal loss during run time) and good precision (i.e., have %RSD <15% to ensure reproducibility). Test medium was removed following chemical exposure, and cell viability was evaluated in the same wells by MTT. […]
# [9] = test system: Sodium/Iodide Symporter (NIS), SLC5A5 (gene 6528); assay: CPHEA_Stoker_NIS_Inhibition_RAIU: CPHEA's Radioactive Iodide Uptake (RAIU) Assay for Sodium/Iodide Symporter (NIS) Inhibition, Stoker and Laws Labs (AID 2283841)
# How it was run: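 HEK293T cells stably expressing human NIS (hNIS-HEK293T-EPA) were exposed to test chemicals at 0.001–100uM (0.5% final DMSO) with 125I at a final 329pM in HBSS/10mM HEPES pH 7.4. After 2 hours at room temperature and ice-cold washes, intracellular 125I was counted as CPM and normalized to DMSO wells.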
# [10] = CPHEA_Stoker_NIS_Cytotoxicity: Cytotoxicity Assessment for CPHEA's Radioactive Iodide Uptake (RAIU) Assay for Sodium/Iodide Symporter (NIS) Inhibition, Stoker and Laws Labs (AID 2283897);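 on AC50: active means loss of ATP signal versus DMSO meaning cytotoxicity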
# How it was run: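 hNIS-HEK293T-EPA human kidney cells were exposed for 2 hours at room temperature to test chemicals (0.001–100uM, 0.5% final DMSO) in HEPES-buffered HBSS, pH 7.4. Viability was read as ATP content by luciferase bioluminescence, loss of signal versus DMSO.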
smiles,measurement,setting,value
c1ccc2c(c1)Nc1ccccc1S2,outcome,[1],inactive
same,outcome,[2],inactive
same,outcome,[3],inactive
same,outcome,[4],inactive
same,outcome,[5],inactive
same,outcome,[6],inactive
same,outcome,[7],inactive
CCOC(=O)c1ccccc1N,outcome,[8],inactive
CCOP(=S)(OCC)SCS(=O)(=O)CC,AC50,[8],39.2 µM (active)
ClC1=C(Cl)C2(Cl)C3C(Cl)C(Cl)CC3C1(Cl)C2(Cl)Cl (stereo not drawn),outcome,[9],inactive
same,AC50,[10],9.92 µM (active)
CCOC(=O)c1ccccc1C(=O)OCC,outcome,[8],inactive
COC(=O)C(F)(F)C(F)(F)OC(F)(C(F)(F)F)C(F)(F)OC(F)=C(F)F (stereo not drawn),outcome,[9],inactive
CCOc1ccc(C(C)(C)COCc2cccc(Oc3ccccc3)c2)cc1,AC50,[8],13.1 µM (active)
CO/N=C(/C(=O)OC)c1ccccc1COc1ccccc1C,AC50,[9],7.83 µM (active)
same,outcome,[10],inactive
c1ccc2c(c1)sc1ccccc12,outcome,[9],inactive
same,outcome,[10],inactive
O=P(OCC(Br)CBr)(OCC(Br)CBr)OCC(Br)CBr (stereo not drawn),outcome,[9],inactive
O=S(=O)(c1ccc(O)cc1)c1ccc(O)cc1,outcome,[1],inactive
same,outcome,[2],inactive
same,outcome,[3],inactive
same,outcome,[4],inactive
same,outcome,[5],inactive
same,AC50,[6],100 µM (active)
same,outcome,[7],inactive
OCC(F)(F)OC(F)(F)C(F)(F)OC(F)(F)C(F)(F)OC(F)(F)CO,outcome,[9],inactive
O=S(=O)(F)C(F)(F)C(F)(F)C(F)(F)C(F)(F)C(F)(F)C(F)(F)C(F)(F)C(F)(F)F,outcome,[9],inactive
CC(C)(C)c1ccc(O)cc1,outcome,[1],inactive
same,outcome,[2],inactive
same,outcome,[3],inactive
same,outcome,[6],inactive
same,outcome,[9],inactive
